The list is not random: actives were taken first. Their share in the collection is about 2.3%.
ADAM17 inh = ADAM17 inhibitors, primary screen, biochemical, QFRET. inhibition, % at 6.95 µM. actives 0.83% (n = 370,000). recombinant ADAM17, EDANS/DABCYL FRET peptide cleavage;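 active = inhibition above the mean of compounds lying between control limits plus 3 SD, set per campaign, cut at about 8.5% in these data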;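 note: 0% = DMSO-only wells as the low control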
Target sequence (P78536 215-824 limits assumed): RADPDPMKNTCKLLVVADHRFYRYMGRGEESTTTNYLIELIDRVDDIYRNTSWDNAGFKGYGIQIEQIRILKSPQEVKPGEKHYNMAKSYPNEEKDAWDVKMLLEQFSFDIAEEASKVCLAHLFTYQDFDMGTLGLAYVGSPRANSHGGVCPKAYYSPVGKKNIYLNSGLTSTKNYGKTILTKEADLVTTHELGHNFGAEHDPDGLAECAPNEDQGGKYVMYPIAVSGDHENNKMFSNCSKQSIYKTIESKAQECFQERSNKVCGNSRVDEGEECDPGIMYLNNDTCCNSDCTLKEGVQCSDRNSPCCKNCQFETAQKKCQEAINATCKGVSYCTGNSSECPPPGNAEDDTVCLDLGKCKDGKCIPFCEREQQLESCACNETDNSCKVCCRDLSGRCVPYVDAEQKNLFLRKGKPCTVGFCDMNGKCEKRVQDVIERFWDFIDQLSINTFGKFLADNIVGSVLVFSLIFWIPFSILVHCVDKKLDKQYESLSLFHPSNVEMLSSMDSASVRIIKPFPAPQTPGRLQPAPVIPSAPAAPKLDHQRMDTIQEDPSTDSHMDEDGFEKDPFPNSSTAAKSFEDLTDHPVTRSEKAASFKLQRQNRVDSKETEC
ADAM10 inh = human ADAM10 inhibitors, primary screen, biochemical, QFRET, HTS. Disintegrin and metalloproteinase domain-containing protein 10 (Homo sapiens), O14672. recombinant ADAM10, EDANS/DABCYL FRET peptide cleavage, 3 h. inhibition, % at 7 µM. actives 0.62% (n = 370,000);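 active = inhibition above a per-campaign cutoff equal to the mean of compounds falling between control-based bounds plus 3 SD, cut at about 20% in these data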;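 note: 0% = DMSO wells while the 100% control is not disclosed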
KLK7 zymogen act = proKLK7 zymogen activators, primary screen, biochemical, fluorescence intensity. Kallikrein-7 (Homo sapiens), P49862. purified proKLK7, EDANS-DABCYL substrate fluorescence; 100% is mature enzyme control, 0% vehicle. activation, % at 7 µM. actives 0.9% (n = 370,000). AID 652039, 2013;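 active = activation above the mean of all tested compounds plus 3 SD, computed per campaign excluding outliers beyond control limits, cut at about 13% in these data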
V-ATPase pH = regulators of yeast V-ATPase proton pumping, primary screen, pHLuorin cytosolic pH fluorescence | S. cerevisiae | response, % at 10 µM | actives 0.37% (n = 350,000) | AID 504577, 2011; in the data active = response mostly above about 7.3%, no sharp cut-off; inactive = mostly below about 5.4%; note: actives read high
ADAM10 confirm = human ADAM10 inhibitors, confirmation, biochemical, QFRET, triplicate; shares compounds with ADAM10 inh; ADAM10 QFRET peptide cleavage, EDANS fluorescence; inhibition, % at 6.95 µM; actives 1% (n = 2,100);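 active = inhibition above about 20% chosen separately for each screening run, limit read from the data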;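 note: 0% = DMSO wells and 100% = marimastat wells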
ADAM17 ctr = ADAM17 inhibitors, counter-screen for ADAM10 exosite inhibitor project, biochemical, QFRET, high throughput | ADAM17 QFRET peptide cleavage, EDANS fluorescence | inhibition, % at 6.95 µM | shares compounds with ADAM10 inh | actives 0.5% (n = 2,100) | AID 743214, 2013;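 active = mean triplicate inhibition above the solvent-only control wells' mean plus 3 SD, cut at about 12% in these data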;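 note: 0% = DMSO wells and 100% = marimastat wells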
ADAM10 ctr = ADAM10 inhibitors, counter-screen for ADAM17 exosite inhibitor project, biochemical, FRET, human ADAM10; inhibition, % at 6.95 µM; shares compounds with ADAM17 inh; recombinant ADAM10, EDANS/DABCYL FRET peptide cleavage, 3 h; actives 47% (n = 2,900);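 active = mean inhibition over the triplicate runs exceeds the activity threshold set in the earlier primary screen, cut at about 20% in these data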;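 note: 0% = DMSO wells and 100% = marimastat wells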
ADAM17 confirm = ADAM17 inhibitors, hit retest, confirmation, biochemical, QFRET peptide cleavage | AID 743257, 2014 | recombinant ADAM17, EDANS/DABCYL QFRET peptide cleavage | shares compounds with ADAM17 inh | inhibition, % at 6.95 µM | actives 65% (n = 2,900);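 active = mean inhibition across replicates above the hit cutoff set in the primary screen, cut at about 8.5% in these data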;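 note: 0% = DMSO wells and 100% = marimastat wells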
* hit, by the source's call.

For Cc1ccc(O)c(-c2cc(-c3ccccc3C)[nH]n2)c1 the results were ADAM17 inh 9.8*, ADAM10 inh 24*, KLK7 zymogen act 0, V-ATPase pH -5, ADAM10 confirm 8, ADAM17 ctr 3, ADAM10 ctr 27* and ADAM17 confirm 12*.
For CC1(C(=O)NCc2cccc(C(F)(F)F)c2)CCN1Cc1ccc2ccccc2c1 (stereo not given) the results were ADAM17 inh 4, ADAM10 inh 12 and KLK7 zymogen act 0.
CN(CCOC(=O)c1cc2ccccc2o1)C1CN(Cc2cn(Cc3ccc([N+](=O)[O-])cc3)nn2)S(=O)(=O)C1 (stereo not given) was read as ADAM17 inh -2, ADAM10 inh -1 and KLK7 zymogen act 1.
Cc1ccc(NC(=O)CSc2nn(-c3ccc(Cl)cc3)c(=S)s2)cc1S(=O)(=O)N(C)C was read as ADAM17 inh 9.8*, ADAM10 inh 25*, KLK7 zymogen act 0, V-ATPase pH 6, ADAM10 confirm 9, ADAM17 ctr 3, ADAM10 ctr 28* and ADAM17 confirm 20*.
COc1ccc([C@H]2C[C@H](O)[C@@H](n3cc(-c4ccc(F)cc4)nn3)CN2C(=O)C2CCCCC2)cc1 was read as ADAM17 inh 1, ADAM10 inh 8, KLK7 zymogen act 0 and V-ATPase pH 3.
`CCOC(=O)[C@]12CCCC=C1N(CCCOC)C(=O)[C@@H]2CC(=O)NCc1cccc2ccccc12` gave ADAM17 inh 0, ADAM10 inh 8 and KLK7 zymogen act 1.
For CCCCc1cc(=O)oc2cc(C)cc(OCC(=O)O)c12 the results were ADAM17 inh -193, ADAM10 inh inactive, KLK7 zymogen act 12 and V-ATPase pH 0.
For Cc1ccc([C@H]2C[C@H](n3cc(COC(=O)c4ccccc4)nn3)[C@@H](O)CN2Cc2cccs2)cc1 the results were ADAM17 inh 12*, ADAM10 inh 24*, KLK7 zymogen act 0, V-ATPase pH 1, ADAM10 confirm 6, ADAM17 ctr 2, ADAM10 ctr 12 and ADAM17 confirm 9.2*.
C/C(CC(=O)Nc1ccc(Cl)cc1C(F)(F)F)=N\NC(=O)c1cccs1 was read as ADAM17 inh 2, ADAM10 inh 5, KLK7 zymogen act 0 and V-ATPase pH 0.
`c1ccc(SCc2cn3cccnc3n2)nc1` gave ADAM17 inh -227, ADAM10 inh inactive, KLK7 zymogen act -3 and V-ATPase pH 0.
For CC(C)C1S/C(=N/N=C/c2cccs2)NC1=O (stereo not given) the results were ADAM17 inh 9.4*, ADAM10 inh 29*, KLK7 zymogen act 0, V-ATPase pH 0, ADAM10 confirm 1, ADAM17 ctr 0, ADAM10 ctr 8 and ADAM17 confirm 5.
Screening CCCC1CCC2(CC1)CCC2OC(=S)NCc1cccc(F)c1 (stereo not given) returned ADAM17 inh -1 and ADAM10 inh 2.
For O=[N+]([O-])c1ccc(-c2nc(Nc3cccc(O)c3)c3ccccc3n2)cc1 the results were ADAM17 inh 13*, ADAM10 inh 31*, KLK7 zymogen act 0, V-ATPase pH 6, ADAM10 confirm 6, ADAM17 ctr 2, ADAM10 ctr 34* and ADAM17 confirm 17*.
For COCc1cn(-c2ccc3c(c2)[C@]2(CC(=O)N(C)C2c2ccccc2)C(=O)N3CC(C)C)nn1 (stereo not given in full) the results were ADAM17 inh 0, ADAM10 inh 2 and KLK7 zymogen act 0.
`C[C@H]1CN([C@@H](C)CO)C(=O)Cc2cc(NC(=O)CCC(F)(F)F)ccc2O[C@H]1CN(C)Cc1ccc(C(F)(F)F)cc1` gave ADAM17 inh 11*, ADAM10 inh 25*, KLK7 zymogen act 0, V-ATPase pH 1, ADAM10 confirm 2, ADAM17 ctr 2, ADAM10 ctr 27* and ADAM17 confirm 16*.
`COc1cccc(N2CCN(CC(=O)NCc3c(F)cccc3F)CC2)c1` gave ADAM17 inh -3, ADAM10 inh -9 and KLK7 zymogen act 0.
For O=C(CSc1ccc(Br)c2cccc(Cl)c12)Nc1ccc(S(=O)(=O)Nc2nccs2)cc1 the results were ADAM17 inh 16*, ADAM10 inh 32*, KLK7 zymogen act 0, V-ATPase pH -2, ADAM10 confirm 11, ADAM17 ctr 5, ADAM10 ctr 23* and ADAM17 confirm 14*.
COc1ccc(C(=O)Nc2ccc(Cl)c(S(=O)(=O)Nc3ccccc3OC)c2)cc1 was read as ADAM17 inh 13*, ADAM10 inh 21*, KLK7 zymogen act 0, V-ATPase pH 1, ADAM10 confirm 4, ADAM17 ctr 2, ADAM10 ctr 40* and ADAM17 confirm 23*.
Screening O=C(Nc1ccccc1)C1=C[C@@H](c2ccc(C(F)(F)F)cc2)C[C@@H](OCc2ccc(CO)cc2)O1 returned ADAM17 inh 11*, ADAM10 inh 27*, KLK7 zymogen act 1, V-ATPase pH -3, ADAM10 confirm 7, ADAM17 ctr 3, ADAM10 ctr 13 and ADAM17 confirm 10*.
For O=C(/C=C/c1ccc(O)c(O)c1)c1ccc(S(=O)(=O)N2CCCCCC2)cc1 the results were ADAM17 inh 18*, ADAM10 inh 34*, KLK7 zymogen act 0, V-ATPase pH -4, ADAM10 confirm 6, ADAM17 ctr 2, ADAM10 ctr 27* and ADAM17 confirm 17*.
Screening CC1(C(=O)OCC(=O)Nc2nc(-c3ccc(F)c(F)c3)cs2)CC1(Cl)Cl (stereo not given) returned ADAM17 inh 9.3*, ADAM10 inh 21*, KLK7 zymogen act 0, V-ATPase pH 2, ADAM10 confirm 8, ADAM17 ctr 2, ADAM10 ctr 24* and ADAM17 confirm 16*.
